High-throughput results (PubChem)
hNpr1 antagonist = human Npr1 receptor antagonism; AID 1347048; HEK293 hNpr1 GloSensor cGMP, ANP-stimulated luminescence; 76,000 tested, 1.6% active; Potency, µM (titrated, usually from 46.3 µM), inactives show at the top dose activity change, negative = inhibition, most hits filed as inhibitors; calls by dose curve; further: nearly all actives have a fitted effect of over 60% in size
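Compound pre-incubated 30 min at room temperature on GloSensor-loaded HEK293 cells stably carrying hNpr1 and the pGS-40F cGMP biosensor. Stimulation uses hNppA at 0.1 nM final; luminescence is taken at baseline and 20 min post-agonist.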
HEK293 tox = cytotoxic compounds in HEK 293 cells; HEK 293 viability, ATP luminescence (CellTiter-Glo), 48-72 h; Potency, µM (top dose mostly 115 µM), for the others: at the top dose activity change, negative = cytotoxicity, actives largely listed as inhibitors; 94,000 tested, 6.6% active; further: nearly all actives have a fitted effect of over 60% in size
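HEK 293 cells at 250 cells/well were exposed to compounds by pintool transfer for 48 or 72 hr at 37 degree Celsius, 5% CO2. Viability was read as ATP-coupled luminescence with CellTiter-Glo after 10 min at room temperature.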
3T3 cytotox = NIH 3T3 cell cytotoxicity | NIH 3T3 viability, CellTiter-Glo ATP luminescence, 48-72 h | Potency, µM (highest dose often 96.7 µM), for inactives: top-dose activity change, negative = cytotoxicity, usual class: inhibitors | 94,000 tested, 4.3% active; further: nearly all actives have a fitted effect of over 55% in size
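First NIH 3T3 cells are plated at 400 cells/well; next compound is pinned in; then plates incubate 48 or 72 hr at 37 °C; finally CellTiter-Glo is added and luminescence read after 10 min.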
Luciferase inh = inhibitors of firefly (Photinus pyralis) luciferase | purified P. pyralis luciferase, luminescence, biochemical | AID 1347043 | P08659 | 76,000 tested, 2.5% active | Potency, µM (series often up to 115 µM), actives largely listed as inhibitors; further: nearly all actives have a fitted effect of over 65% in size
Target sequence (P08659 whole entry, looked up): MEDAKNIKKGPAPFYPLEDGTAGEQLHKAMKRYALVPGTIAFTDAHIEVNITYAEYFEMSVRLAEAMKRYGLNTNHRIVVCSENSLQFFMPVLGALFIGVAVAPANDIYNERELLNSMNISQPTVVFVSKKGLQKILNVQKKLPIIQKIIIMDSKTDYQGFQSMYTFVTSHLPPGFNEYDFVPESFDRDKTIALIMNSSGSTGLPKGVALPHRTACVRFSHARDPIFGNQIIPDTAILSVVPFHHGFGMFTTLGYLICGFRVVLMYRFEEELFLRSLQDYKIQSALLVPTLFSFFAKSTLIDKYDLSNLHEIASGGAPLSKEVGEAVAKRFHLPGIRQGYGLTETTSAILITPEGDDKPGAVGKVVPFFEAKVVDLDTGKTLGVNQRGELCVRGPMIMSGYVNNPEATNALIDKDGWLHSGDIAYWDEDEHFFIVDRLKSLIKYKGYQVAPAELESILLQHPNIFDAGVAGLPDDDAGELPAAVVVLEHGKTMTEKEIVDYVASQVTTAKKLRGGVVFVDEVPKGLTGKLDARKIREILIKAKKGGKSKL
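Luminescence read by CCD imaging after purified firefly luciferase (10nM final) was added to substrate buffer holding 10uM D-luciferin and 10uM ATP, pH 7.5, pre-dosed with compound.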
* marks the source's active call; other numbers are inactive results; i = inactive; ? = inconclusive; . = no result shown; [ ] = remark or other dose. Only some compounds are listed: those with a hit (about 11% of all), similar ones and a draw of the others. Unless noted, the call rests on the fitted dose curve; in most records, active means well fitted curve in the direction sought with a large enough effect; inconclusive means small, poorly fitted or top-dose-only effect, or another doubt; inactive means no such curve, though single readings can be large; an effect the other way counts as inactive or inconclusive. On the % scale 0 is the no-effect control and ±100 the full control effect; potency means the concentration at half of the fitted maximal effect.

SMILES	hNpr1 antagonist	HEK293 tox	3T3 cytotox	Luciferase inh
Cc1nc(-c2cccc(Cl)c2)n(CC(=O)Nc2ccccc2F)c(=O)c1CCO	-15%	45µM*	?	i
CS(=O)(=O)N1CCC(Cc2ccc(C(=O)NCCc3ccccc3)cc2)CC1	.	11µM*	?	.
COc1ccc(Nc2ccnc(N3CCC(C(=O)N(C)C)CC3)n2)cc1	.	?	-29%	.
COc1cccc(CC(=O)N2CCC3(CC2)OC(=O)N(Cc2ccccc2F)C3(C)c2ccccc2)c1 (centres undefined)	-4%	?	25µM*	i
COc1ccc(NC(=O)c2c(-c3cnn(C)c3NCc3ccccc3)noc2C)cc1	-6%[70.6 µM]	?	11µM*	i
COC(=O)N1CCc2nc(C)nc(-c3ccc(OC)cc3)c2C1	.	-24%[172 µM]	-27%[138 µM]	.
CC(C(=O)N1CCCN(c2cc(-c3ccc(Cl)cc3)[nH]n2)CC1)c1ccccc1 (centres undefined)	?	40µM*	35µM*	?
COCC(=O)Nc1ccc(-c2noc([C@@H]3CCCN3C)n2)cn1	-1%[70.6 µM]	i	1%[174 µM]	?
CC1(c2ccccc2)N(Cc2cccnc2)C(=O)OC12CCN(C(=O)Cc1ccccc1)CC2 (centres undefined)	8%	-8%	?	i
CNC(=O)C1CCCN(Cc2cccc(-c3ccccc3OC)c2)C1 (centres undefined)	.	?	-25%	.
CCOC(=O)C1(Cc2ccccc2)CCCN(C(=O)c2ccccc2SC)C1 (centres undefined)	-9%	45µM*	?	?
Cc1cc(C[C@@H]2COC[C@@H]2NC(=O)c2ccc3nc(C)sc3c2)on1	5%	5%	i	i
COCc1ccc2c(c1)c(OC(C)(C)C(=O)Nc1ccccn1)nn2Cc1ccccc1	-4%[70.6 µM]	63µM*	?	i
COc1ccc(-c2cc(N3CCCN(C(=O)c4cc5ccccc5[nH]4)CC3)n[nH]2)cc1	-19%	45µM*	35µM*	?
COc1ccc(CN(Cc2ccc(OC)cc2)[C@@H]2CO[C@H](CNC(=O)CC(C)(C)C)[C@H]2O)cc1	1%	71µM*	?	i
O=C1NCCCCCN(Cc2cccnc2)[C@@H]2CN(Cc3cccc(F)c3)CC[C@@H]12	1%	?	-16%	i
CCc1nc2c(c(-c3ccc(Cl)cc3)n1)CCN(C(=O)c1ccccc1F)CC2	0%	-22%	-22%	i
O=C(Cc1ccc(F)cc1)NCCNC(=O)c1cccc(-c2ccc(C(F)(F)F)cc2)c1	.	28µM*	-27%	.
Fc1ccc(-c2ccc3ncc(Nc4cc(F)cc(N5CCOCC5)c4)n3n2)cc1	?	63µM*	?	?
COc1ccccc1CCn1cnc(-c2ccccc2)c1-c1cn(C)nc1C	-5%	79µM*	?	i
COCCNC(=O)c1nc2c(o1)CCN(Cc1ccc(F)c(Cl)c1)CC2	?	?	?	i
COc1ccc(NC(=O)C2CCc3nnc(C4CCN(C(C)=O)CC4)n32)cc1 (centres undefined)	.	-19%[172 µM]	-17%[138 µM]	.
COCCNc1cc2c(cn1)CN(Cc1ccccc1)CCN2	-3%[70.6 µM]	?	?	?
CC(NC(=O)C1(N2CCCCC2)Cc2ccccc2C1)c1cnn(C)c1 (centres undefined)	9%	-25%	-17%	i
O=C(c1cccc(OC(F)(F)F)c1)N1CCN(c2cc(-c3cccs3)[nH]n2)CC1	-25%	?	?	i
SMILES	hNpr1 antagonist	HEK293 tox	3T3 cytotox	Luciferase inh
O=C(Cc1c[nH]c2ncc(-c3ccc4c(c3)OCO4)cc12)N1CCOCC1	?	?	25µM*	?
O=C(Cc1c(F)cccc1Cl)N1CCC(c2noc(COc3ccc(F)cc3)n2)CC1	?	89µM*	?	i
Oc1ccccc1CN1CCNc2cnc(OCc3cccnc3)cc2C1	?	100µM*	-19%[138 µM]	i
O=C(Nc1cccc(-c2nnc3n2CCCC3)c1)NC1CCCC1	6%	3%	-7%	i
CC(C)N1C(=O)C2(CCCCC2)C1C(=O)NCCCN1CCCc2ccccc21 (centres undefined)	4%	79µM*	?	i
O=c1n(CC2CC2)nc2n1CCC(NS(=O)(=O)c1ccc3c(c1)OCCO3)CC2 (centres undefined)	.	-11%	-15%	.
Cn1ccc(NC(=O)[C@@H]2C[C@H](c3ccc(F)cc3)N(Cc3ccccc3Cl)C2)n1	?	50µM*	?	i
